# Results: PubChem BioAssay (NCI)
# Values joined by “and” are separate entries in the source; they are usually repeats but may differ in a detail not shown here. Equal entries are not always repeated. The panel holds about 83,000 compounds, 20% with a hit somewhere; the sample as a whole holds those more often.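 Negative percent growth values reflect cell death: -40 means 40% of the cells present at the start died, and -100 means all died.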 A number with no mark means an inactive call. Active and inactive are the calls of the source. How the source made its calls: active means growth percent below 10; inactive means the rest.
# Tested on: MDA-MB-468 breast
# Experiment: NCI-60 one-dose screen, 48 h (100 = growth as untreated, 0 = no growth, -100 = all killed)
# Details: 10 µM unless noted
row,SMILES,growth
1,CC(=O)C1=C(C)NC(NN)=NC1c1cccc(Cl)c1 (configuration not stated),105%
2,COc1ccc(OC)c(NC(=O)CCCCCCNC(=O)C(O)(O)C(F)(F)F)c1,22.6%
3,O=[N+]([O-])c1cccc(/C=N\Nc2ccccc2)c1,81.4%
4,CC(C)c1ccc(Cc2cnc(NC(=O)c3cc(Br)cs3)s2)cc1,-4.52% (active)
5,O=c1[nH]c([C@@H]2CCCN2)nc2c1oc1ccc(Cl)cc12,33.6%
6,O=C(C1=Cc2cc3ccccc3n2Cc2cnnn21)c1ccccc1,5.98% (active)
7,O=C(Nc1ccc(Br)cc1)Nc1cccc(Br)c1,27.2%
8,Cc1ccc(NC(=O)Nc2c(Cl)cccc2Cl)cn1,72.8%
9,COc1cc(-c2nn(-c3cccc(NC(=O)CCN4CCN(Cc5ccccc5)CC4)c3)cc2-c2ccncc2)ccc1Cl,1.17% (active)
10,C=C1C(=O)O[C@H]2[C@H]1CC/C(COC(=O)N[C@H]1C[C@H](O[C@H]3C[C@](O)(C(=O)CO)Cc4c(O)c5c(c(O)c43)C(=O)c3c(OC)cccc3C5=O)O[C@@H](C)[C@H]1O)=C\CC[C@@]1(C)O[C@@H]21,-55.9% (active)
11,C=C(C)[C@@H]1CC[C@]2(C(=O)NCC(=O)OC)CC[C@]3(C)[C@H](CC[C@@H]4[C@@]5(C)Cc6c([nH]c7ccccc67)C(C)(C)[C@@H]5CC[C@]43C)[C@@H]12,55.1%
12,CC1(C)CC[C@]23CC[C@]4(C)[C@H](CC[C@@H]5[C@@]6(C)CCCNC(C)(C)[C@@H]6CC[C@]54C)[C@H]2[C@H]1OC3,-50.5% (active)
13,N#C/C(=C\c1ccc(Cl)cc1Cl)C(N)=O,96.3%
14,COc1ccc2nc(N=Nc3c(O)ccc4ccccc34)sc2c1,25.3%
15,CCCn1cnc2c(c1=N)C(c1ccc(OC)cc1)c1sc3c(C)cccc3c1O2 (configuration not stated),50%
16,COc1ccc(-c2ccnc3c(C#N)c(Nc4ccccc4)nn23)cc1OC,79.4%
17,CCCCCCCCn1ccc2cc(NC(=O)CN=[N+]=[N-])ccc21,105%
18,N=C(N)c1ccc(-c2ccc(-c3ccc(Cl)cc3Cl)s2)nc1,-13.7% (active)
19,C/C(=N\NC(=O)c1ccncc1)c1ccccc1O,13.1% and 22.6%
20,CCCCCCNC(=O)Oc1ccc(/C(=C(\C)c2ccc(Cl)cc2)c2ccc(OCCN(C)C)cc2)cc1,84.3%
21,Cc1ccc(-c2c(-c3ccccc3)c(=O)oc3ccc(C)cc23)cc1,97.3%
22,COC(=O)Nc1nc2ccc(C(=O)c3ccccc3N(C)C3COC3)cc2[nH]1,23.8%
23,CCC(=O)Oc1ccc(-c2ccccc2)cc1Br,98.4%
24,COc1cc(NC(C)CCCN)c2nc(C)ccc2c1Oc1ccc(F)cc1 (configuration not stated),57.3%
25,COc1ccc(/C=C(\C#N)n2nnc3ccccc32)cc1,4.67% (active)
26,Cc1[nH]c(C(=O)Nc2nc3ccc(NC(=O)CCN)cc3s2)c(Cl)c1Cl,69.4%
27,O=S(=O)(NCCCNc1cc(-c2c(-c3cccc(O)c3)nc3sccn23)ccn1)c1cccc(Cl)c1,37.2%
